Data from PubChem BioAssay.
The source made the active and inactive calls.

Assays:
[1] = optical density shifts of acrAB sulA E. coli – strain DRC41, OD650, 48 h, E. coli filamentation inducer project, primary screen (AID 1152); details: higher = more signal, called active from +8 up or from −8 down;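 note: E. coli MC1000 strain DRC41 lacking acrAB efflux pump and sulA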
[2] = probe aLefty1 binding on compound microarray – biochemical, small-molecule microarray, 635/667 nm fluorescence, primary screen (AID 1153); details: higher = more signal;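 note: score merges spot fluorescence with signal-to-noise ratio from the scanned slide images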
[3] = plasmodial surface anion channel blockers, osmotic lysis – cell-based, P. falciparum Indochina, OD700, 1 h, primary screen (AID 1154); details: P. falciparum Indochina infected RBC osmotic lysis, higher = more signal, called active from +8 up or from −8 down
[4] = plasmodial surface anion channel blockers, osmotic lysis – cell-based, P. falciparum Indochina, OD700, 2 h, primary screen (AID 1155);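 note: lysis reports solute entry through the parasite surface anion channel PSAC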; details: P. falciparum Indochina infected erythrocytes, higher = more signal, called active from +8 up or from −8 down
[5] = changes in parasitized red cell lysis, either direction – P. falciparum Indochina, OD700, 3 h, PSAC antagonist project, primary screen (AID 1156); details: P. falciparum-infected erythrocytes, osmotic lysis, higher = more signal, called active from +8 up or from −8 down
[6] = plasmodial surface anion channel blockers, osmotic lysis – cell-based, P. falciparum Indochina, OD700, 18 h, primary screen (AID 1157); details: P. falciparum Indochina infected erythrocytes, osmotic lysis OD700, 18 h; higher = more signal, called active from +8 up or from −8 down
[7] = S6 kinase pathway phospho-S6 level changes – cell-based, A549, cytoblot, luminescence, serum-stimulated, primary screen (AID 1158); details: 5 h, higher = more signal;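 note: serum-stimulated A549 lung adenocarcinoma cells; signal is phosphorylated S6 detected by cytoblot immunostaining with HRP secondary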
[8] = target: NADPH oxidase 2 (Homo sapiens) (UniProt P04839); assay: compounds shifting NOX2 Amplex Red fluorescence – cell-based, HEK293-NOX2, PMA-stimulated, NOX inhibitor project, primary screen (AID 1159); details: 45 min, higher = more signal, called active from +8 up or from −8 down; note: test concentration not given here
[9] = target: NADPH oxidase 4 (Homo sapiens) (UniProt Q9NPH5); assay: compounds shifting NOX4 Amplex Red fluorescence – cell-based, HEK293-NOX4, tetracycline-induced, NOX inhibitor project, primary screen (AID 1160); details: HEK293-NOX4, Amplex Red H2O2 fluorescence, 45 min; higher = more signal, called active from +8 up or from −8 down
[10] = target: NADPH oxidase 5 (Homo sapiens) (UniProt Q96PH1); assay: compounds shifting NOX5 Amplex Red fluorescence – cell-based, HEK293-NOX5, NOX inhibitor project, primary screen (AID 1161); details: HEK293-NOX5, ionomycin, 45 min, higher = more signal
[11] = compound effects on lung adenocarcinoma cell viability – A549, calcein-AM fluorescence, 48 h, basal, profiling panel (AID 1162); details: higher = more signal; note: test concentration not given here
[12] = compound effects on differentiated 3T3-L1 adipocyte viability – cell-based, 3T3-L1 adipocytes, calcein-AM fluorescence, 48 h, basal, profiling panel (AID 1163); details: 3T3-L1 adipocytes viability, higher = more signal; note: test concentration not given here
[13] = compound effects on hepatocellular carcinoma cell viability – HepG2, calcein-AM fluorescence, 48 h, basal, profiling panel (AID 1164); details: higher = more signal; note: test concentration not given here
[14] = compound effects on multiple myeloma cell viability – MM1S, calcein-AM fluorescence, 48 h, basal, profiling panel (AID 1165); details: higher = more signal;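 note: viability of MM1S multiple myeloma cells under basal unstimulated conditions; test concentration not given here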
[15] = calcein-AM signal in unstimulated myeloma cells – cell-based, calcein-AM fluorescence, 48 h, PK04 Diversity Set, profiling panel (AID 1166); details: RPMI8226 myeloma viability, higher = more signal;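 note: cells grown under basal conditions without added stimulus; test concentration not given here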
[16] = JC-1 mitochondrial signal, unstimulated HepG2 cells – cell-based, JC-1 fluorescence, 24 h, 100 nL compound, profiling panel (AID 1167); details: HepG2 mitochondrial potential, higher = more signal; note: test concentration not given here
[17] = JC-1 mitochondrial signal, unstimulated adipocytes – cell-based, JC-1 fluorescence, 3T3-L1 adipocytes, 24 h, 100 nL compound, profiling panel (AID 1168); details: JC-1 mitochondrial fluorescence, higher = more signal, called active from +8 up or from −8 down; note: test concentration not given here
[18] = JC-1 mitochondrial signal, unstimulated myeloma cells – cell-based, JC-1 fluorescence, RPMI8226, 24 h, 100 nL compound, profiling panel (AID 1169); details: JC-1 mitochondrial potential fluorescence, higher = more signal; note: test concentration not given here
[19] = JC-1 mitochondrial signal, unstimulated MM1S myeloma – cell-based, JC-1 fluorescence, 24 h, 100 nL compound, profiling panel (AID 1170); details: MM1S mitochondrial potential, higher = more signal; note: test concentration not given here
[20] = resazurin metabolic signal in A549 cells – cell-based, resazurin fluorescence, 24 h, PK04 Diversity Set, profiling panel (AID 1171); details: A549 viability, higher = more signal, called active from +8 up or from −8 down; note: test concentration not given here

NADPH oxidase 4 (Homo sapiens), sequence (Q9NPH5 whole entry, looked up): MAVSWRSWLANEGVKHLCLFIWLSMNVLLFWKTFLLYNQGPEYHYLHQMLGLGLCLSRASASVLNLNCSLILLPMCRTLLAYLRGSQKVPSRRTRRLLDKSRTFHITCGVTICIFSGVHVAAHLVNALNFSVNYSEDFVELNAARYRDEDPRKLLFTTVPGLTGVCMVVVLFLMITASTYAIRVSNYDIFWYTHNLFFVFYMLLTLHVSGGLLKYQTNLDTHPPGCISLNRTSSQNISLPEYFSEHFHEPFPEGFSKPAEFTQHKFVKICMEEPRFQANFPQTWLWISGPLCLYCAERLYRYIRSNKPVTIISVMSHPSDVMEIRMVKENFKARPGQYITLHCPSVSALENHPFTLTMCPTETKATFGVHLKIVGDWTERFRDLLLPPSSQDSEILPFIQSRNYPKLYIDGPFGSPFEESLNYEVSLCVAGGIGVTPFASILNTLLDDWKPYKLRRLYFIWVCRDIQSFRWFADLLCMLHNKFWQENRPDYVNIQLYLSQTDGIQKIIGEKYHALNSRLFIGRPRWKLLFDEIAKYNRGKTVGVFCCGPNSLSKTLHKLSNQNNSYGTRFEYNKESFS
NADPH oxidase 2 (Homo sapiens), sequence (P04839 whole entry, looked up): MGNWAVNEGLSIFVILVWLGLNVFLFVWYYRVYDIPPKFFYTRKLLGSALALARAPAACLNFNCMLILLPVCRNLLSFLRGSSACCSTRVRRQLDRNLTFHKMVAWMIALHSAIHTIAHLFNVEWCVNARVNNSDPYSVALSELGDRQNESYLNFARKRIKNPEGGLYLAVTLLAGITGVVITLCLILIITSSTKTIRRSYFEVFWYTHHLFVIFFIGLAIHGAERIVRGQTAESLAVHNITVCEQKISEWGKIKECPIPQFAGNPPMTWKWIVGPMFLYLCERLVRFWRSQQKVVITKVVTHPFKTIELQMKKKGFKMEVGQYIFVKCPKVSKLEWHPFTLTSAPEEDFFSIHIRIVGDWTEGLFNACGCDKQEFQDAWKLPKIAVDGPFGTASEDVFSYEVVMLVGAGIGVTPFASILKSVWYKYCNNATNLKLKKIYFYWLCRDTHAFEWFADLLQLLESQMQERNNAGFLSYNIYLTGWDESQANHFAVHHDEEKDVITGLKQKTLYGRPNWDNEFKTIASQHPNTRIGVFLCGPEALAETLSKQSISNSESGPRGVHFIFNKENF
NADPH oxidase 5 (Homo sapiens), sequence (Q96PH1 whole entry, looked up): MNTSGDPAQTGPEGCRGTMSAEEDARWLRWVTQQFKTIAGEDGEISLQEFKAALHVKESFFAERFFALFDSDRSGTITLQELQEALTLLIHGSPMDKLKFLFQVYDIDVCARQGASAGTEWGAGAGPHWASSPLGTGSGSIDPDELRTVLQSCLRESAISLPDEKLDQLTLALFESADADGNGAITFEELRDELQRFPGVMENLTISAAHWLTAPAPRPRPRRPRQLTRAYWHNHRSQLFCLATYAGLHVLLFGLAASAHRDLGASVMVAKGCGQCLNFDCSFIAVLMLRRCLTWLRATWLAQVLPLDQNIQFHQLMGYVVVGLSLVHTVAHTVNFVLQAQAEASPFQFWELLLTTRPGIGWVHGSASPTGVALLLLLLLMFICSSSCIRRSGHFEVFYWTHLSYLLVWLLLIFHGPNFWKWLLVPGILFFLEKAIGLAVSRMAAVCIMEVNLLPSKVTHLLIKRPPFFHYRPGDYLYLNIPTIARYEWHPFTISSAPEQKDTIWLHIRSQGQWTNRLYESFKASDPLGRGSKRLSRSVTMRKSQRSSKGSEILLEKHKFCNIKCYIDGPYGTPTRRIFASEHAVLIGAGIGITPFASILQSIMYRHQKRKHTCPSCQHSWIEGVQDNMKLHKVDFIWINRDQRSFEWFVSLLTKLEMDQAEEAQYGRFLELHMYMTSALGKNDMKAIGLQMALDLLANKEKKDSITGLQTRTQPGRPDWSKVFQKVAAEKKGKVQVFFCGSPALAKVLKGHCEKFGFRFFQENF

Compound | z-score [1] | composite z-score [2] | z-score [3] | z-score [4] | z-score [5] | z-score [6] | z-score [7] | z-score [8] | z-score [9] | z-score [10] | z-score [11] | z-score [12] | z-score [13] | z-score [14] | z-score [15] | z-score [16] | z-score [17] | z-score [18] | z-score [19] | z-score [20]
COc1ccc(C#Cc2ccc3c(c2)[C@]2(C(=O)N3)[C@H](C(=O)N3CCc4cc(OC)c(OC)cc4C3)[C@H]3C(=O)O[C@H](c4ccccc4)[C@H](c4ccccc4)N3[C@@H]2c2ccc(OCCO)cc2)cc1 | 1.82 (inactive) | 0.423 | 5.73 (inactive) | 2.37 (inactive) | 0.279 (inactive) | 1.42 (inactive) | 0.0867 | 0.0908 (inactive) | 0.246 (inactive) | 0.115 | 1.04 | 0.386 | 0.515 | -0.73 | 0.223 | -0.233 | 2.37 (inactive) | -0.513 | -1.5 | 0.185 (inactive)
COc1cc2c(cc1O)C(c1ccc(CN3CCCC3)cc1)N(Cc1sc3ccccc3c1Cl)CC2 (stereo not given) | 0.13 (inactive) | -0.113 | 12.5 (active) | 2.66 (inactive) | 0.913 (inactive) | 1.7 (inactive) | 0.0223 | -3.44 (inactive) | -3.41 (inactive) | -4 | -0.42 | -0.0706 | -1.5 | -1.89 | -1.24 | -0.535 | -0.506 (inactive) | -0.105 | -0.774 | 0.835 (inactive)
O=c1cccc(-c2cccc3ccccc23)o1 | 0.109 (inactive) | 0.106 | 6.68 (inactive) | 1.37 (inactive) | -0.276 (inactive) | 0.832 (inactive) | -0.312 | -0.112 (inactive) | -2.39 (inactive) | -0.0533 | -1.07 | -0.893 | 0.0962 | -1.09 | -1.84 | 0.113 | 1.05 (inactive) | 0.608 | -1.07 | 0.058 (inactive)
C[C@]1(C(=O)NCC(F)(F)F)c2ccccc2C(=O)N(Cc2cc(F)cc(C(F)(F)F)c2)[C@H]1c1ccc(CO)cc1 | -0.436 (inactive) | -0.355 | 4.43 (inactive) | -0.263 (inactive) | 2.21 (inactive) | -0.682 (inactive) | 2.24 | -0.779 (inactive) | -2.9 (inactive) | -3.61 | -0.493 | 1.63 | -0.357 | -0.74 | -0.308 | 0.951 | -0.449 (inactive) | -0.494 | 0.206 | -0.557 (inactive)
Cc1ccc(S[C@]2(C(=O)NCC(F)(F)F)CC(=O)N(C3Cc4ccccc4C3)[C@@H]2c2ccc(CO)cc2I)cc1 | 1.1 (inactive) | 0.0013 | 6.63 (inactive) | 1.29 (inactive) | 0.577 (inactive) | 0.526 (inactive) | -0.204 | 0.994 (inactive) | -1.56 (inactive) | 1.06 | 0.833 | 0.236 | 0.506 | -2.1 | -3.02 | 0.194 | -0.131 (inactive) | 0.045 | -1.4 | 0.537 (inactive)
COc1ccc([Si](C)(C)[C@@H]2[C@@H](CCO)O[C@]3(C(=O)N(Cc4cccc(N(C=O)c5ccccc5)c4)c4ccccc43)[C@H]2C)cc1 | 0.313 (inactive) | 0.0811 | 4.07 (inactive) | 0.49 (inactive) | 2.32 (inactive) | -1.17 (inactive) | 0.62 | 0.773 (inactive) | -0.249 (inactive) | -0.78 | -1.54 | 1.72 | -0.854 | -1.12 | -1.68 | 0.719 | -0.0903 (inactive) | -0.881 | 0.0823 | -2.24 (inactive)
CC1CC/C=C\[C@H]2OC34C=CCN(CCN5CCOCC5)C(=O)[C@H]3N(CCCCCO)C(=O)[C@@H]4C2C(=O)O1 (stereo not given in full) | -0.346 (inactive) | -0.409 | 0.851 (inactive) | 0.618 (inactive) | 0.007 (inactive) | 0.257 (inactive) | 0.165 | 0.545 (inactive) | -0.277 (inactive) | 1.03 | -0.365 | 0.374 | 0.68 | 1.09 | 0.0186 | -0.461 | -0.189 (inactive) | -0.0345 | -0.107 | -0.19 (inactive)
O=C1O[C@H](c2ccccc2)[C@H](c2ccccc2)N2[C@H]1[C@@H](C(=O)NC[C@H](O)c1ccccc1)[C@]1(C(=O)Nc3ccc(C#CC4=CCCCC4)cc31)[C@H]2c1ccc(O)cc1 | 1.8 (inactive) | -0.0418 | 1.35 (inactive) | 0.393 (inactive) | -0.693 (inactive) | -0.521 (inactive) | 1.98 | 2.08 (inactive) | 0.754 (inactive) | -0.0561 | -1.06 | 1.72 | -1.25 | -3.18 | -3.47 | -2.78 | -0.683 (inactive) | -0.87 | -0.544 | 0.237 (inactive)
CC(C)N1C(=O)c2ccccc2[C@](C)(C(=O)NC2CC2)[C@@H]1c1ccc(CO)cc1 | 0.897 (inactive) | 0.0451 | 0.838 (inactive) | 0.122 (inactive) | -0.173 (inactive) | 0.475 (inactive) | -0.0085 | -0.987 (inactive) | -0.354 (inactive) | -0.547 | -0.778 | -0.415 | 0.176 | 0.0418 | 0.27 | 1.57 | 0.343 (inactive) | 0.747 | -0.847 | 0.688 (inactive)
